Bioassay records deposited in PubChem by National Center for Advancing Translational Sciences (NCATS).
Hits are enriched below; roughly 1% of the tested compounds scored in any of these assays.
TSHR antagonist: blocks TSH signaling through the human TSH receptor; P16473; TSHR-expressing cells, TSH-stimulated cAMP HTRF, 2 h; stronger effect = lower value; activity change, negative = inhibition, % at 11.5 µM; 330,000 compounds, 0.2% hits; AID 504810;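 active means activity change below a set negative limit, meaning inhibition stronger than a set level, cut at about -70% in these data; inconclusive means activity change between two set negative limits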; further: on the % scale 0 is the no-effect control and ±100 the full control effect
Target sequence (P16473 whole entry, looked up): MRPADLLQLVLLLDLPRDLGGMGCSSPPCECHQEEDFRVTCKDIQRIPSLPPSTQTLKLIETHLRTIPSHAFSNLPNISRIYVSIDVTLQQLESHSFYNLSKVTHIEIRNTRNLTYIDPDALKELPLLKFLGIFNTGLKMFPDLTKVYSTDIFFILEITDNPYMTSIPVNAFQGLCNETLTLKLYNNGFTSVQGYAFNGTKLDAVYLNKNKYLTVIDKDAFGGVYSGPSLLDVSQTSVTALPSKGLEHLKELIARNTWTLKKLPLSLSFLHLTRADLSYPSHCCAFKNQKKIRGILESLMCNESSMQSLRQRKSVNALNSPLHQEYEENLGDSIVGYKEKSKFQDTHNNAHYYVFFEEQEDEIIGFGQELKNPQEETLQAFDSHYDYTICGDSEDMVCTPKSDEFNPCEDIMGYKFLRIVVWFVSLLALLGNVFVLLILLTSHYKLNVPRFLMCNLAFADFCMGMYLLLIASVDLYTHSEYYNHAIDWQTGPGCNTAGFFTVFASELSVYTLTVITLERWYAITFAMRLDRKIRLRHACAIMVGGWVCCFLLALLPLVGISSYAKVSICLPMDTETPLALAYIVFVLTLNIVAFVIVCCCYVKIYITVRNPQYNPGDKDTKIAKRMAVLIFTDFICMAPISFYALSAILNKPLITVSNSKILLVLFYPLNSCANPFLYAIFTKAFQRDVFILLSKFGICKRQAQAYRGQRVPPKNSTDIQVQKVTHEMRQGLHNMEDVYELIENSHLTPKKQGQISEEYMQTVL
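TSHR-expressing cells, 200/well, pre-treated with compound, then stimulated with EC80 TSH (4nM final) for 2 hours at 37 deg C. cAMP measured by competitive HTRF: anti-cAMP cryptate antibody in lysis buffer plus cAMP-d2, read after 30 minutes at room temperature.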
gsp ag: gsp mutant agonism; gsp mutant cells, cAMP HTRF, 30 min; Potency, µM (doses to about 76.9 µM), inactives show at the highest dose activation (cAMP increase), hits mostly activators; 340,000 compounds, 0.13% hits; active means well fitted activation curve with a large enough effect; inconclusive means small, poorly fitted or top-dose-only effect, or another doubt; inactive means no such curve, though single readings can be large or run the other way; cell line not stated here;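 further: phosphodiesterase inhibitor Ro 20-1724 added with compounds to block cAMP breakdown; potency means the concentration at half of the fitted maximal effect; nearly all actives have a fitted effect of over 60% in size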
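Cells in DMEM/10% FBS with G418 were pretreated with compounds in DMSO plus […] (300 uM stock) for 30 min at 37C. cAMP was measured by HTRF (cAMP-d2 plus anti-cAMP antibody-K) after 30 min at room temperature.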
RXFP1 antag: antagonists of human relaxin receptor RXFP1; 350,000 compounds, 0.59% hits; activity change, negative = inhibition, % at 57.5 µM; AID 1259400; HEK293-RXFP1, relaxin-stimulated cAMP HTRF, 30 min; stronger effect = lower value; Q9HBX9;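 active means activity change of -60% or lower, but not beyond a set lower limit; inconclusive means change between -60% and -40%, or beyond the set limit; inactive means change above -40%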; further: on the % scale 0 is the no-effect control and ±100 the full control effect
gsp antag: gsp mutant antagonism; Potency, µM (doses to about 76.9 µM), for inactives: at the highest dose activity change, negative = inhibition, actives largely listed as inhibitors; gsp-mutant cells, cAMP HTRF, 30 min; AID 624288; 340,000 compounds, 0.4% hits; calls by dose curve; cell line not stated here;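 further: intracellular cAMP measured with PDE inhibitor Ro 20-1724 present during compound exposure; potency means the concentration at half of the fitted maximal effect; on the % scale 0 is the no-effect control and ±100 the full control effect; nearly all actives have a fitted effect of over 65% in size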
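Cells, 2000/well, grown 16–24 h in DMEM 10% FBS with 0.5 mg/ml G418, then compounds plus […] (300 uM addition stock), 30 min at 37C. cAMP read by HTRF (cAMP-d2 and anti-cAMP antibody-K in lysis buffer) after 30 min RT.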
RXFP1 agonist: RXFP1 (human) receptor agonism; Q9HBX9; HEK293T-RXFP1 cAMP TR-FRET, 30 min; response scale: percent of porcine relaxin response, buffer zero; Potency, µM (series often up to 57.5 µM), without a hit: at the top dose activation, hits mostly activators; 370,000 compounds, 0.3% hits; AID 2676; active means well fitted activation curve with a large enough effect; inconclusive means small, poorly fitted or top-dose-only effect; further: potency means the concentration at half of the fitted maximal effect; on the % scale 0 is the no-effect control and ±100 the full control effect; nearly all actives have a fitted effect of over 60% in size
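HEK293 cells stably expressing RXFP1, treated 30 min at 37C with compounds plus PDE4 inhibitor Ro 20174; cAMP measured by HTRF TR-FRET. Normalized to buffer and 29 nM porcine relaxin; EC50 by Hill fit.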
An asterisk follows results filed as active; i = inactive; ? = inconclusive; · = no result shown; + = active, no number; ! = repeats disagree; [ ] = dose if it differs, or a comment.

SMILES	TSHR antagonist	gsp ag	RXFP1 antag	gsp antag	RXFP1 agonist
CC(C)NC(=O)/C(C#N)=C/c1ccc(N(C)C)o1	-19.4	-0.9%[15.4 µM]	-22.8	35.5µM*	-3.9%
CC(C)NC(=O)Cn1nc(N2CCN(c3ccccc3)CC2)ccc1=O	·	·	8.0	·	0.4%
Cc1ccc2nc(Cl)c(/C=N/NC(=O)[C@H]3C[C@@H]3c3ccccc3)cc2c1	-5.1	-1.4%[15.4 µM]	13.4	1.9%	1.5%
Cn1c2ccccc2c2cc(/C=N/NC(=O)c3ccc(O)cc3O)ccc21	-10.3	19.5%	-2.9	?	3.2%
CCOc1ccc(NC(=O)c2nc(S(=O)(=O)Cc3ccccc3F)ncc2Cl)cc1	·	·	?	·	3.0%
CCN(C(=O)c1cc(S(=O)(=O)N2CCCC2)cn1C)c1ccc(OC)cc1	·	·	9.7	·	-4.2%
CCOc1ccc(-c2nonc2NC(=O)COc2ccccc2)cc1	·	·	2.3	·	0.8%
Cc1ccc(N/C(N)=N/c2nc(C)cc(N3CCCCC3)n2)c(C)c1	18.4	8.9%[15.4 µM]	-83.0*	-13.5%	0.4%
CC(C)(C)c1csc(NNC(=O)c2ccc(Br)cc2)n1	-9.3	8.2%[15.4 µM]	-61.1*	-13.7%	0.7%
Cc1cc(C)n(CC(=O)Nc2cc(F)ccc2F)c(=O)c1C#N	·	·	·	·	-0.8%
O=C(NC1CCCC1)c1cc2cc(Br)ccc2o1	-19.1	2.51µM*	-0.3	7.7%	1.0%
O=C(NCCN1CCN(c2cccc(Cl)c2)CC1)c1ccc(CSc2nc3ccncc3[nH]2)cc1	-11.2	17.0%	-5.2	31.6µM*	2.5%
N#Cc1c(-c2cccs2)nc(SCc2ccc(Cl)cc2)[nH]c1=O	?	73.0%[15.4 µM]	-3.4	16.1%	15.8µM*
COc1ccc(-c2cn3c(n2)sc2cc(C(=O)NCCc4ccc(OC)cc4OC)ccc23)cc1	·	·	-2.5	·	6.5%
Cc1ccc(C)c(N(C)C(=O)c2ccc3c(=O)n4c(nc3c2)CCCCC4)c1	20.9	-1.5%	-102.1*	-5.5%	-3.1%
O=C1CCSC2(C(=O)N(Cc3ccc(F)cc3)c3ccccc32)N1c1ccc(F)c(F)c1 (stereo not given)	·	·	-72.0*	·	-1.7%
CCn1c2ccccc2c2cc(/C=N/NC(=O)c3ccncc3)ccc21	-4.3	-2.5%[15.4 µM]	-7.8	·	-0.3%
CCOc1cc(/C=N/NC(=O)c2ccccc2-n2cccc2)ccc1O	-3.7	19.7%	-6.9	7.9%	2.9%
O=C(N/N=C/c1ccc(-c2ccccc2)o1)c1ccccc1O	-7.8	?	-85.3*	-12.7%	-0.3%
COc1ccc(C(=O)NNc2ncnc3c2cnn3-c2cccc(Cl)c2)cc1OC	·	·	-15.4	·	1.7%
C=CCN(c1ccccc1)S(=O)(=O)c1ccc2c(c1)oc(=O)n2C	-3.4	-112.3%	-76.8*	2.1%	1.1%
Cc1ccc(Cn2c(C)c(CNC3CCCCC3)c(C(=O)O)c2C)cc1	·	·	-9.5	·	2.2%
Cc1ccc(C(C)C)c(OCC(=O)NCC2(N3CCOCC3)CCCCC2)c1	·	·	-110.8*	·	3.5%
CCc1ccccc1-n1c(SCC(=O)Nc2ccc(C)cc2)nc2n[nH]c(C)c2c1=N	·	·	-86.9*	·	7.0%
CCc1ccccc1N(C(=O)c1snc(C(N)=O)c1N)C(C(=O)NCC1CCCO1)c1ccc(C)o1 (stereo not given)	?	-0.8%[15.4 µM]	-119.1*	-6.1%	0.6%
SMILES	TSHR antagonist	gsp ag	RXFP1 antag	gsp antag	RXFP1 agonist
Cc1ccc2oc(=O)c3cc(C(=O)N4CCN(c5ccccc5)CC4)sc3c2c1	·	·	·	·	-1.1%
COc1cccc(NC(=S)NC(=O)/C=C/c2ccco2)c1	-10.8	0.8%[15.4 µM]	-11.9	4.3%	-1.1%
NC1=Nc2cccc3cccc1c23	-9.2	-8.2%[15.4 µM]	2.4	-30.3%	0.6%
COc1ccc(C(=O)Nc2ccccc2C(=O)O)cc1Cl	-27.7	-9.5%	-12.1	?	0.2%
O=c1oc(C2(O)CCCCC2)cc2ccc(/C=C/c3ccc(F)cc3)cc12	-79.0*	·	·	-10.5%	3.0%
Cn1c(=O)c2c(c3ccccc31)OC(C)(C)CC2	12.3	-13.8%[15.4 µM]	-12.3	+[activator]	5.5%
Cc1ccc(-c2nn(-c3ccccc3)cc2/C=C2\SC(=S)N(CC(=O)O)C2=O)cc1	-13.7	-33.2%	8.1	?	-0.3%
CCOC(=O)C1=C(COC(=O)/C=C/c2ccc(OC)cc2)NC(=O)NC1C (stereo not given)	-12.0	-1.5%	-3.3	15.6%	-2.0%
CN(C(=O)c1cc(-c2ccccc2O)on1)c1ccccc1	·	·	-1.5	·	0.4%
CCc1nnc(NC(=O)c2nc(S(=O)(=O)Cc3ccccc3)ncc2Cl)s1	-26.7	5.9%[15.4 µM]	-9.5	?	-1.6%
S=c1[nH]ccc2ccccc12	·	5.01µM*	6.5	28.0%	·
CC(=O)N1N=C(c2cccs2)CC1c1cc2cc(C)ccc2nc1Cl (stereo not given)	8.2	-36.9%	1.7	50.1µM*	6.9%
CCOc1ccc(CNC(=O)CCCn2nc(CC)n3c(cc4occc43)c2=O)cc1	-109.8*	-5.3%	13.8	-2.3%	3.0%
COCCCNC(=O)c1ccc(OC)c(OC2CCN(C(C)C)CC2)c1	7.0	20.1%	1.1	50.1µM*	1.9%
O=C(Nc1nc2c(Cl)ccc(Cl)c2s1)C1CC1	2.0	-1.3%	-3.4	4.1%	0.4%
CCCNC(=O)c1ccc(-n2c(-c3ccccc3)cc3c2CCC(C)C3)cc1 (stereo not given)	·	·	-35.8	·	-2.7%
COc1ccc(OC)c(CNC(=O)C2CCCCN2S(=O)(=O)c2ccc(F)cc2)c1 (stereo not given)	·	·	-8.1	·	0.4%
O=C(NC(=S)Nc1ccccc1)c1ccc(-c2ccccc2)cc1	-4.6	12.8%	11.3	5.5%	1.6%
CCc1ccc(-n2c(=O)c3cccnc3n2CC(=O)N(CC)c2cccc(C)c2)cc1	·	·	-31.0	·	9.0%
CN(Cc1cccc(F)c1)CC(O)COCc1ccccc1Cl (stereo not given)	4.0	8.6%	-27.2	11.2µM*	2.8%
O=[N+]([O-])/C=C\c1ccc(N2CCCC2)c(F)c1	-7.8	1.7%	-67.8*	-7.3%	0.2%
O=C(O)c1ccccc1NS(=O)(=O)c1ccc(NN=Cc2cccc(Cl)c2)c([N+](=O)[O-])c1	-16.8	-35.9%	-68.4*	-5.8%	·
COc1ccc(C)cc1NC(=O)COc1cc(=O)n(C)c2ccccc12	·	·	·	·	8.4%
O=C(COC(=O)CNC(=O)c1ccc(Cl)cc1Cl)NC1CCCCCCC1	-5.7	-4.2%[15.4 µM]	-61.2*	7.7%	0.1%
CCc1ccc(N(CC)C(=O)c2ccc3c(Cl)c4c(nc3c2)CCC4)cc1	-5.9	-33.1%	-76.2*	-28.5%	2.5%
O=C(NNc1nc(=O)c2cccnc2s1)c1ccccc1O	3.4	46.7%[15.4 µM]	12.6	20.8%	15.8µM*
COCCCNC(=O)c1ccc2c(c1)N(Cc1ccccc1)C(=O)c1ccccc1S2	·	·	-30.9	·	0.1%
